# Experimental data as given in PubChem BioAssay (NCATS).
# Results filed as inconclusive are left out. Values without a mark were called inactive. Active and inactive are the calls of the source. Calls follow the shape of the dose curve; as a rule, active = well fitted inhibition curve with a large enough effect; inconclusive = small, poorly fitted or top-dose-only effect; inactive = flat fitted curve, though single readings scatter.
# Target: Voltage-gated inwardly rectifying potassium channel KCNH2 (Homo sapiens) (UniProt Q12809)
# Sequence (Q12809 whole entry, looked up): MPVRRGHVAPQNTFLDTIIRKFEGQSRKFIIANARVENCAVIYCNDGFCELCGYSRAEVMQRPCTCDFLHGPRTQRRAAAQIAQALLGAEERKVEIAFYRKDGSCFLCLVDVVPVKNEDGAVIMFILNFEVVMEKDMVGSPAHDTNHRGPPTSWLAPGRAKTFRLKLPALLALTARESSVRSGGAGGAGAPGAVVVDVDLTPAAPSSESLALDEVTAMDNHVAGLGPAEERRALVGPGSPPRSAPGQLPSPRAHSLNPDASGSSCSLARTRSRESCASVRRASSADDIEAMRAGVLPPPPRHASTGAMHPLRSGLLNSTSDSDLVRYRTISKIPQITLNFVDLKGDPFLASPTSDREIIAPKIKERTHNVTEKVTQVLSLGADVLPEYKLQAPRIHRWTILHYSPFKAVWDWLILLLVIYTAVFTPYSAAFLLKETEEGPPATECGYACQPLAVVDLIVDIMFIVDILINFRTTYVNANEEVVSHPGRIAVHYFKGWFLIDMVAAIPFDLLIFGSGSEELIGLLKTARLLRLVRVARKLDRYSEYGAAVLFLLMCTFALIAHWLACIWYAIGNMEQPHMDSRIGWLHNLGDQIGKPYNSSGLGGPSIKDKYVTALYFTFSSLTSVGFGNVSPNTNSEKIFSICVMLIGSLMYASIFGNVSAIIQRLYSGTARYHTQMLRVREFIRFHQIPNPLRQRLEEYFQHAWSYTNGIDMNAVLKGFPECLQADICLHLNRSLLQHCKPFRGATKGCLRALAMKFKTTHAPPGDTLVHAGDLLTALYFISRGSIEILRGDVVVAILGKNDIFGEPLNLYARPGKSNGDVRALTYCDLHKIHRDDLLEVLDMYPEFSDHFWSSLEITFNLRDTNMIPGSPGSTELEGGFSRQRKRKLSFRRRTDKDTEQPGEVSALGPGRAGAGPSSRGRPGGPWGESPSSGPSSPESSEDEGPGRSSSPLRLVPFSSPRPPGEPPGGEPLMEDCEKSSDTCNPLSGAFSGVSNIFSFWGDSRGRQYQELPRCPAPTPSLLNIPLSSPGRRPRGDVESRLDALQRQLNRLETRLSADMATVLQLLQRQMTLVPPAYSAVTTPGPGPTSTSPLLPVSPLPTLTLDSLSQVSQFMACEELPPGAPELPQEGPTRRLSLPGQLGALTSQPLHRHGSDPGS
# Test: qHTS Assay for Small Molecule Inhibitors of the Human hERG Channel Activity (AID 588834);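 also: lower thallium flux fluorescence means stronger hERG block; nearly all actives have a fitted effect of over 50% in size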; as to activity change, negative = inhibition: top concentration of the series differs between compounds
# Settings: U2OS BacMam hERG, FluxOR thallium flux fluorescence; series mostly up to 46.1 µM; activity change, negative = inhibition: at the top concentration
# Summary of the method: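 hERG-BacMam U2OS, 2000 cells/well; 0.7X FluxOR loading 1 hr RT dark; cpd ~10 min 37 °C; stim buffer; FDSS fluorescence 2 min @ 1 s; AC50 Hill fit.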
# % is scaled to controls: 0 for no effect and ±100 for the full control effect; potency is read from the fitted curve at half-maximal effect.
Structure (SMILES),Potency,"activity change, negative = inhibition"
CCCCCCCCCCCCCCCC[N+](C)(C)CCN(Cc1ccc(OC)cc1)c1ncccn1,1.41 µM (active),
C[C@]12CC[C@H]3[C@@H](CCC4=CC(=O)CC[C@@]43C)[C@@H]1CC[C@@H]2C(=O)CO,,-0.156% [at 20.6 µM]
O=C(N/N=C/c1ccccc1O)c1ccncc1,,43.1%
N[C@@H](CCC(=O)N[C@@H](CS)C(=O)NCC(=O)O)C(=O)O,,-1.99%
CC(=O)O[C@]1(C(C)=O)CC[C@H]2[C@@H]3C[C@H](C)C4=CC(=O)CC[C@]4(C)[C@H]3CC[C@@]21C,inactive,
C[C@H](CCC(=O)O)[C@H]1CC[C@H]2[C@@H]3C(=O)C[C@@H]4CC(=O)CC[C@]4(C)[C@H]3CC(=O)[C@]12C,,15.5%
CC(Cc1ccccc1)(NC(=O)CN)c1ccccc1 (stereo not drawn),,19.6%
CCCC1O[C@@H]2C[C@H]3[C@@H]4CCC5=CC(=O)C=C[C@]5(C)[C@H]4[C@@H](O)C[C@]3(C)[C@]2(C(=O)CO)O1 (stereo partly drawn),,5.29%
CC1=C(C(=O)O)N2C(=O)[C@@H](NC(=O)[C@H](N)c3ccc(O)cc3)[C@H]2SC1,,5.53% [at 20.6 µM]
CC(=O)CC(c1ccc([N+](=O)[O-])cc1)c1c(O)c2ccccc2oc1=O (stereo not drawn),,-4.98% [at 20.6 µM]
CC1(C)O[C@@H]2C[C@H]3[C@@H]4C[C@H](F)C5=CC(=O)CC[C@]5(C)[C@H]4[C@@H](O)C[C@]3(C)[C@]2(C(=O)CO)O1,,-7.69% [at 20.6 µM]
CCOC(=O)[C@H](CCc1ccccc1)N[C@@H](C)C(=O)N1Cc2ccccc2C[C@H]1C(=O)O,,1.08%
CCCC(=O)O[C@]1(C(=O)CO)CC[C@H]2[C@@H]3CCC4=CC(=O)CC[C@]4(C)[C@H]3[C@@H](O)C[C@@]21C,,-1.67%
CCCCC(=O)O[C@]1(C(=O)CO)CC[C@H]2[C@@H]3CCC4=CC(=O)CC[C@]4(C)[C@H]3[C@@H](O)C[C@@]21C,,2.28%
CC1(C)O[C@@H]2C[C@H]3[C@@H]4CCC5=CC(=O)CC[C@]5(C)[C@@]4(F)[C@@H](O)C[C@]3(C)[C@]2(C(=O)CCl)O1,,0.0479% [at 20.6 µM]
NC(=O)c1cc[n+](CC2=C(C(=O)[O-])N3C(=O)[C@@H](NC(=O)Cc4cccs4)[C@H]3SC2)cc1,,-16.9% [at 20.6 µM]
COc1cc(/C=C/C(=O)O[C@H]2CC[C@]34C[C@]35CC[C@]3(C)[C@@H]([C@H](C)CCC=C(C)C)CC[C@@]3(C)[C@@H]5CC[C@H]4C2(C)C)ccc1O,,6.22%
CCCSS/C(CCO)=C(\C)N(C=O)Cc1cnc(C)nc1N,11.2 µM (active),
CN(C)CC/C=C1/c2ccccc2COc2ccc(CC(=O)O)cc21,,-2.31%

Structure (SMILES),Potency,"activity change, negative = inhibition"
COc1cc2c(cc1OC)[C@@H]1CC(=O)[C@@H](CC(C)C)CN1CC2,,-10.7%
CC(=O)OCC(=O)[C@@]1(O)[C@H](C)C[C@H]2[C@@H]3CCC4=CC(=O)C=C[C@]4(C)[C@@]3(F)[C@@H](O)C[C@@]21C,,-5.59% [at 20.6 µM]
CC1(C)O[C@@H]2[C@@H](CO[C@@]3(COS(N)(=O)=O)OC(C)(C)O[C@@H]23)O1,,-13.9%
Oc1c(I)cc(I)c2cccnc12,,176%
C[C@@H]1C[C@H]2[C@@H]3C[C@H](F)C4=CC(=O)C(Cl)=C[C@]4(C)[C@@]3(F)[C@@H](O)C[C@]2(C)[C@@]1(O)C(=O)CO,,-3.03%
CC(=O)O[C@H]1C[C@@H]2CC[C@@H]3[C@H](CC[C@@]4(C)[C@H]3C[C@H]([N+]3(C)CCCCC3)[C@@H]4OC(C)=O)[C@@]2(C)C[C@@H]1[N+]1(C)CCCCC1,,-9.6%
C#C[C@]1(O)CC[C@H]2[C@@H]3CCC4=CC(=O)CC[C@@H]4[C@H]3CC[C@@]21C,,3.72%
C[C@]12C=CC(=O)C=C1CC[C@@H]1[C@@H]2[C@@H](O)C[C@@]2(C)[C@H]1CC[C@]2(O)C(=O)CO,,-0.49%
CC(=O)[C@H]1CC[C@H]2[C@@H]3C[C@H](C)C4=CC(=O)CC[C@]4(C)[C@H]3[C@@H](O)C[C@]12C,,-19.7% [at 20.6 µM]
OC[C@@H](O)[C@@H](O[C@@H]1O[C@H](CO)[C@H](O)[C@H](O)[C@H]1O)[C@H](O)[C@@H](O)CO,,4.93%
CC(=O)OCC(=O)[C@@]12OC(C)(C)O[C@@H]1C[C@H]1[C@@H]3C[C@H](F)C4=CC(=O)C=C[C@]4(C)[C@@]3(F)[C@@H](O)C[C@@]12C,,-4.35% [at 20.6 µM]
CN(C)CC/C=C1\c2ccccc2Sc2ccc(Cl)cc21,8.91 µM (active),
CN1CCCC(CC2c3ccccc3Sc3ccccc32)C1 (stereo not drawn),4.47 µM (active),
CCCC(=O)Nc1ccc(OCC(O)CNC(C)C)c(C(C)=O)c1 (stereo not drawn),,-7.96% [at 20.6 µM]
CC(=O)OCC(=O)[C@@]1(O)CC[C@H]2[C@@H]3CCC4=CC(=O)C=C[C@]4(C)[C@H]3[C@@H](O)C[C@@]21C,,4.27%
CN(C/C=C/c1ccccc1)Cc1cccc2ccccc12,10 µM (active),
C[C@]12CCC(=O)C=C1[C@@H]1C[C@@H]1[C@H]1[C@@H]3[C@@H]4C[C@@H]4[C@@]4(CCC(=O)O4)[C@@]3(C)CC[C@@H]12,,-1.76%
C=C1C[C@H]2[C@@H]3C=C(C)C4=CC(=O)CC[C@]4(C)[C@H]3CC[C@]2(C)[C@@]1(OC(C)=O)C(C)=O,,4.08%
CCN(CCCCOC(=O)c1ccc(OC)c(OC)c1)C(C)Cc1ccc(OC)cc1 (stereo not drawn),2.24 µM (active),
